Potency and affinity values are given separately.
target: Protein translocase subunit SecA (Escherichia coli (strain K12)) (UniProt P10408); assay: Assay to Identify E. coli SecA ATPase Inhibitors; assay type: functional; parameters: scale not given: direction of the effect not stated beside the values; conditions: 30 µM
Sequence (P10408 whole entry): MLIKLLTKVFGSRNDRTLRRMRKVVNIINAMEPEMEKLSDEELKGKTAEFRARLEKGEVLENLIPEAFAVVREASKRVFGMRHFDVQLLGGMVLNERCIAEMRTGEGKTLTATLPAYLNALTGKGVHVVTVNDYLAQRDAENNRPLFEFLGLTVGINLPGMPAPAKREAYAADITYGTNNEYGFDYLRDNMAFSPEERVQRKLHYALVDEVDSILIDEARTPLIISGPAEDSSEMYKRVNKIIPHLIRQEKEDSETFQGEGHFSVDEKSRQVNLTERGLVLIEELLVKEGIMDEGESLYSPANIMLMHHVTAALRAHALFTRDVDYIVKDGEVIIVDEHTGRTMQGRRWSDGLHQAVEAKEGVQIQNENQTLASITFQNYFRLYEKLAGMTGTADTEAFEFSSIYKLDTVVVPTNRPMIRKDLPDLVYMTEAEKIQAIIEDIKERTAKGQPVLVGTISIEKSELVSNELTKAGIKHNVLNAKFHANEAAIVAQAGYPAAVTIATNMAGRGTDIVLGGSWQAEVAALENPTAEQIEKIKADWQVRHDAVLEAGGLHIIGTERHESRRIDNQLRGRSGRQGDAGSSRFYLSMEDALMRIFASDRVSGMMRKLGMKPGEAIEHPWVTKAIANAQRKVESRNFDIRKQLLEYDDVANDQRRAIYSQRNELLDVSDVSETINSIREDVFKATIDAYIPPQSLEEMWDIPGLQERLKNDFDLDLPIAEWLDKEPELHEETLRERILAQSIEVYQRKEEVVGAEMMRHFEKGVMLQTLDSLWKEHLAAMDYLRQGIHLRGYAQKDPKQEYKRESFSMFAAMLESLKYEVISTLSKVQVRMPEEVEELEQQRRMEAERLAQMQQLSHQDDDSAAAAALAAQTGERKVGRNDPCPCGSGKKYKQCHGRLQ

Row | Compound | Percent Effect
1 | CCn1cc(Br)c(C(=O)NCc2cccnc2)n1 | -2.44%
2 | CCNC(=O)N1CCCCC1CCO (stereo not given) | 1.22%
3 | Cc1ccc(CN2Cc3c(C(=O)N(C)C)nn(C)c3C2)s1 | -0.916%
4 | COc1ccc(-n2ccc(C(=O)N3CCC(C(N)=O)C3)n2)cc1 (stereo not given) | -7.71%
5 | CC(C)(C)C(=O)NCCC(=O)NC(C)(C)c1ccc2c(c1)OCCO2 | -1.46%
6 | Cn1ncc2c(NCCOc3ccc(F)cc3)nc(C3CCCC3)nc21 | -2.15%
7 | O=C(CCc1ccsc1)NCC1CCN(c2ccccc2)C1 (stereo not given) | 0.538%
8 | CC(NC(=O)COc1nc(C(C)(C)C)no1)c1ccco1 (stereo not given) | -6.83%
9 | CCOCCN1CCN(Cc2nnc(C3CC3)o2)CC1CC (stereo not given) | -2.67%
10 | Cc1nccc(CNC(=O)NCCOc2ccc(F)c(F)c2)n1 | -4.87%
11 | COC[C@]12COC[C@H]1CN(Cc1cc(OC)cc(OC)c1)C2 | -2.64%
12 | CN(C)CC(=O)N1CCC2(CC1)CN(c1ccsc1)C(=O)CO2 | -9.33%
13 | COc1ccc(-c2nnc(SC(C)C(=O)NC3CC3)[nH]2)c(OC)c1 (stereo not given) | -8.04%
14 | Cc1cc(NC(=O)CCN2CCCC2Cn2cncn2)no1 (stereo not given) | -6.97%
15 | CCN(CC)c1ccc(C(=O)NCc2cccnc2-n2cncn2)cn1 | -0.491%
16 | O=C(c1ccco1)N1CCOCC2(C1)CN(c1ccccc1)C(=O)CO2 (stereo not given) | -3.5%
17 | O=C(Cc1ccc2c(c1)CCO2)N1CCCCC1Cn1cccn1 (stereo not given) | -5.85%
18 | CCCc1cc(=O)[nH]c2nnc(SCC(=O)NCc3ccc(C)cc3)n12 | -0.143%
19 | CCc1cnc(CN(C(C)=O)C2CCN(CCc3cnn(C)c3)C2)o1 (stereo not given) | -2.73%
20 | Cc1nc(C)n(CC2CCCN(CCc3ccncc3)C2)n1 (stereo not given) | -3.33%

Source: ChEMBL document CHEMBL3988442, “University of Dundee, Small-Polar-MMV Screening Library” (2021)
